The results in this text go back to PubChem BioAssay.

Calls of active or inactive are those of the source.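 The calls were made as follows: active = inhibition at or above 50% relative to wild type and mutant plate controls; inactive = inhibition below 50%.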

This test is described as follows: loss of swimming-algae plug formation – whole organism, Chlamydomonas reinhardtii, WT vs cilia-less mutant, absorbance, 96-well, primary screen (AID 463189).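 Also: 0% = wild type cc124 cells in DMSO and 100% = ciliumless bld1 mutant cells.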 Conditions: Chlamydomonas reinhardtii gravitaxis, OD600 absorbance, 2 days; at 10 µM; hits give high values.
In the case of `COc1cc(C=C(C#N)C#N)cc(O)c1O`, the inhibition (usually the change of the read-out against control, counted positive when it falls) was 10.5% (inactive).
As to `C#CCN(C)[C@@H](C)Cc1ccccc1`, the inhibition was 7.92% (inactive).
For `NNC(=O)c1ccc(O)cc1`, the inhibition was -10.7% (inactive).
In the case of `NC(=O)c1cc(N2CC2)c([N+](=O)[O-])cc1[N+](=O)[O-]` it was -4% (inactive).
